Results on 19 compounds are retold here after PubChem BioAssay (Tox21).

Inconclusive results are not listed. Calls of active or inactive are those of the source. Calls come from the whole dose curve; as a rule, active = well fitted inhibition curve with a large enough effect in the signal ratio in the repeat runs (not every such curve was filed as active); inconclusive = weak or mixed curves, or effect the other way; inactive = no such curve, though single readings can be large or run the other way; the % refers to the signal ratio.
% is set by controls: 0 for no effect and ±100 for the full control effect; potency is the fitted concentration of half-maximal effect.

Chain of Peroxisome proliferator-activated receptor delta (Homo sapiens) (Q03181 whole entry, looked up): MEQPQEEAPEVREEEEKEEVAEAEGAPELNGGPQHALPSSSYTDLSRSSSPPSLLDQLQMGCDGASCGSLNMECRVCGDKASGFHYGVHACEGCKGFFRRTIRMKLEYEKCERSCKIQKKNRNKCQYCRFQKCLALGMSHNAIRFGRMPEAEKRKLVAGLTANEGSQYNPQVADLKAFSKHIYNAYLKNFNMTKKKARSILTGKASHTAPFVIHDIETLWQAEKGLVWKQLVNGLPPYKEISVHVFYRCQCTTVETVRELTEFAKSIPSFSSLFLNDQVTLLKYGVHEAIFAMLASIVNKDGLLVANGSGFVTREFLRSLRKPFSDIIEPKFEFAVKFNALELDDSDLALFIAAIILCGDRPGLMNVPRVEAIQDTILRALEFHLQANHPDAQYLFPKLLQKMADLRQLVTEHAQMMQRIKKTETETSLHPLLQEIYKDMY

This experiment addresses Peroxisome proliferator-activated receptor delta (Homo sapiens) (UniProt Q03181). Nature of the experiment: qHTS assay to identify small molecule antagonists of the peroxisome proliferator-activated receptor delta (PPARd) signaling pathway (AID 743215).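 Note: cells stimulated with agonist L165041 at 300 nM final during compound exposure.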 The settings on record: HEK293H PPARd-UAS-bla, beta-lactamase FRET ratio, antagonist, 17 h; series mostly up to 62 µM; ratio activity, negative = inhibition: at the top concentration. The method in brief:
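Screen format: qHTS, antagonist mode. HEK293H PPARd-bla cells received compound and 300 nM L165041 (final), 17 h, 37 C. Beta-lactamase detected via FRET substrate fluorescence, 2 h, room temperature.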
For orientation: Quantitative high-throughput screening tests each substance at several concentrations.
On to `CC(COc1ccc(C(C)(C)C)cc1)OS(=O)OCCCl` (centres undefined), for which the “ratio activity, negative = inhibition” value was 1.75% [at 80.4 µM] (inactive). On to `CCCC(=O)O[C@]1(C(=O)COC(=O)CC)CC[C@H]2[C@@H]3CCC4=CC(=O)CC[C@]4(C)[C@H]3[C@@H](O)C[C@@]21C`, for which the “ratio activity, negative = inhibition” value is -7.59% [at 28.9 µM] (inactive). `O=C(O)c1ccccc1NCCc1ccccc1`: the “ratio activity, negative = inhibition” value is -7.62% (inactive). `CCC(C)(C)C1CCC(O)CC1` (centres undefined): the “ratio activity, negative = inhibition” value was 3.75% (inactive). Regarding `COC(=O)CC(=O)C(C)(C)C`, the “ratio activity, negative = inhibition” value was -1.83% (inactive). Take `COCc1c(C(C)C)nc(C(C)C)c(/C=C/[C@@H](O)C[C@@H](O)CC(=O)O)c1-c1ccc(F)cc1`: the “ratio activity, negative = inhibition” value was -6.7% (inactive). As to `O=C(Nc1ccccc1)Nc1ccccc1`, the “ratio activity, negative = inhibition” value was 0.669% [at 80.4 µM] (inactive).

With `CCn1cc(C(=O)O)c(=O)c2cc(F)c(N3CCNCC3)nc21`, the “ratio activity, negative = inhibition” value is 2.92% (inactive). For `CC(=O)OCC(=O)[C@@]12OC(C)(C)O[C@@H]1C[C@H]1[C@@H]3C[C@H](F)C4=CC(=O)C=C[C@]4(C)[C@@]3(F)[C@@H](O)C[C@@]12C`, the “ratio activity, negative = inhibition” value is 17.3% (inactive). In the case of `CCCCC1C(=O)N(c2ccccc2)N(c2ccc(O)cc2)C1=O` (centres undefined), the “ratio activity, negative = inhibition” value is -1.98% (inactive). The same measure, in the same setting: then `Nc1ccc(Cl)cc1[N+](=O)[O-]`, with 0.127% (inactive); and `Brc1cc(-c2ccc(Br)c(Br)c2Br)cc(Br)c1Br`, with -11.4% (inactive). For the compound `O=C(O)C(Cc1cc(I)c(O)c(I)c1)c1ccccc1` (centres undefined), the “ratio activity, negative = inhibition” value was 1.26% (inactive). As for `CC(C)(C)C(=O)C(Oc1ccc(Cl)cc1)n1ccnc1` (centres undefined), the “ratio activity, negative = inhibition” value was -11.9% (inactive). In the case of `C=CCOC(=O)/C=C\C(=O)OCC=C`, the “ratio activity, negative = inhibition” value was 2.64% [at 80.4 µM] (inactive). For the compound `NC(=O)N(O)[C@@H]1C=C[C@H](Oc2cccc(Oc3ccc(F)cc3)c2)C1`, the “ratio activity, negative = inhibition” value is 14.9% (inactive). Consider `CCC(C(=O)OCCN(CC)CC)c1ccccc1` (centres undefined), for which the “ratio activity, negative = inhibition” value is 10.9% (inactive). As to `O=C(O)Cc1ccc(-c2ccccc2)cc1`, the “ratio activity, negative = inhibition” value is 4% (inactive). Consider `CCCCN(CCCC)C(=S)SSC(=S)N(CCCC)CCCC`, for which the Potency was 21.7 µM (active).
